From PubChem BioAssay AID1508600 (Functional Genomics Laboratory (NCATS/FGL), 2020)
Hit rate of the full screen: of about 53,000 sequences, about 3,700 (7%) were called active. The full list was thinned out, with actives kept by preference. Values without a mark were called inactive.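 How the source made its calls: active means gene knockdowns whose robust z-score for IL-1 alpha signal is at least 2 or at most -2, so actives lie on both sides; inactive means the rest.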

Test: Components of the Cytosolic LPS Sensing Pathway: Gene Identification via Genome-wide siRNA Screen;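 further: robust z of the log signal after scaling to non-targeting control siRNA wells of the plate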
Details: RAW264.7 macrophages, IL-1a HTRF, actives lie on both sides, screened at 100 nM (by protocol), cells primed 5 h with Pam3CSK4 first
How it was run: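 Knockdown: 100 nM siRNA, 48h, RAW264.7. Stimulation: Pam3CSK4 5 h, then LipidA via TransIT-TKO 24 h. Output: supernatant IL-1a HTRF, negative-control-normalized, log robust z-score; viability by CellTiter-Glo.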

Sequence	z-score
GCGGGACUGACCUCUUAAUTT against Guk1	-0.244
GGAUGUGAAAUUCAAGCUUTT against Dhx34	-0.457
GGGUUGUCGUUCAGUUUACTT against Art2a	2.8 (active)
CCUCAGGUUAUUGAAUAUUTT against Rapgef6	0.502
GGCCAGAUAUUAUAAGAAATT against Gtdc1	0.332
CCCUUACAACUCAAGUAUCTT against Lrig3	2.1 (active)
GCUGUAACCAACAUACCUCTT against Inka1	-0.91
CCGUGAAAAUCAGUAAUUATT against Cacybp	-0.546
UCCUAGAGUCAUCAUCAUATT against A530064D06Rik	-0.44
GGUCAGAUACAAUGUAUAUTT against Ap1s3	-0.793
GCCUCAUUGAAAGGAUCCATT against Mgat5b	-2.32 (active)
GGAAGAAGCAACCACAUUCTT against Evl	0.898
GGUUACCAUGUGAAGCAGGTT against Tnfrsf14	-0.461
GCUGAGUUCAUUGCAAUGCTT against Cyp4a12b	0.274
GGGAUAACACUCCUGUUUUTT against F630111L10Rik	-1.06
GGAACAUUUUGGAAAAGACTT against 1300017J02Rik	-0.0855
GCUGACCUAUUCUGAUCCATT against Chchd4	-0.223
GGAGCUCUGGGACAAAUUCTT against Tbx20	1.34
GGGAAUAGCAAACUUAUCUTT against Nfil3	-0.688
GGGCUCUGUGGAAAUCAUGTT against Rnf187	-0.043
GGGAAACUUGAACUUUGAUTT against Rsph1	-1.54
GAACGUGCAGCUGACAGAGTT against Ppp1ca	-1.03

Sequence	z-score
GGAACUCAAAUUGAAAAGGTT against Manea	-0.135
GGACUACAUGCUCACGUUATT against Ccm2	2.07 (active)
GGCCUUCUAAAGCUGUGAUTT against 6330403K07Rik	-2.7 (active)
GGCUCAGUGAAGGCAAGUUTT against Hspb2	2.56 (active)
GGUAAGAAAACUGACCUUATT against Abra	-0.787
CGGACUAUCUCUAUGAAGATT against Tas2r108	-0.587
GGCUAAAUUAUUGCGCAAATT against C1qbp	2.34 (active)
GGCCAUCCAUUGAAGACAUTT against Stk-ps2	1.05
GGAAGUCGGGCAAAUACAATT against Tacstd2	5.77 (active)
GGGACAGAAAGGAAAGACUTT against Ndufb4	0.0331
GGUCAUCAGUGAUCAGUCATT against Mre11a	-1.33
GCCAACAGAAAUAAGCCUUTT against Sorcs1	0.221
CCACAGGGACAACAAACUATT against Arid3b	0.0513
GUAACUCGCUUCUUGGUGGTT against Slc22a15	0.464
UGUGACUAUUGUUACUGUGTT against Olfr1512	-1.06
GGAGAUAAAGAGGAACAUUTT against AI504432	1.01
GCGAACAUGUGUUUUACGUTT against H4c8	1.14
CGACAUGUAAAACUAUUGUTT against Cd300e	0.864
GCUACAUCGCUCUUAUAGCTT against Foxl1	0.0236
GGUCCUACCUUGAAGCUCCTT against Ado	0.816
GGAAACACCUUUGAGGCUCTT against Kndc1	-1.88
GGAACAGUCGGCCAUUUAATT against Tmem98	-0.553

Sequence	z-score
GGGCAAUUCUAUCAAAGAGTT against Gps1	-2.14 (active)
GGAAAGAUUUAUUUUGACGTT against Vnn3	0.286
GGCCACCUAUGAUGGAAAUTT against Kdelr2	-0.379
GGAGAGAAAAAGUAAUAUCTT against Fgf1	0.843
GCAUGAUGAUGGAGACCGATT against Sox1	-1.06
GGUAACAAGAGGUCUAGCATT against P2ry1	3.66 (active)
GGCUUACCUGAACUUUCUGTT against Degs2	-0.381
GGGAUGAGUUCUUGUAAAUTT against Unc50	-1.32
GGAGAACCCAUUAAAGAAATT against Amd1	0.408
GGAAUUUGUCAGGUUCCAATT against Grik4	0.859
GGCAGAGUAUGAGUUUGACTT against Camk1	0.699
GAAAAGAGUUUCCACGAGATT against Il19	0.0645
GGAAGUCCAUCAGCUUUAUTT against Wdr78	2.29 (active)
GCAGUGUCGCAUUACAUCGTT against Sec16a	3.45 (active)
GCUAAUCAACAAUGUCGCCTT against Atp5b	0.781
GGACCUGUUUGAUUUGGUGTT against Nf2	0.8
CGUCCAGUAUACGCUGGUUTT against Cdc45	5.41 (active)
CCGCUACAGGUUUACCAAGTT against Rhox8	0.129
GGGAGAUGUUGUCAGGGUCTT against Rnasel	-0.476
GGCCCAGUGACUAUGGAAUTT against Mpnd	-2.68 (active)
GAGAAGAAAAAAUGCAGUGTT against Olfr825	0.0375
GCCUAACAAUAGUGGAAUUTT against Ms4a13	2.76 (active)

Sequence	z-score
GGCUGAGUGAAUUGGGAAUTT against Olfr419	1.28
CGGAGUGAAACUACUCAUUTT against Ckb	-0.773
GGUGCUGUAUUUGAUGUUATT against Nudt6	0.544
GGAAAUAAACCACCUCUUCTT against Olfr437	2.36 (active)
GGAUGUCUGACACAAGUGUTT against Olfr390	3.42 (active)
GCAUAGAUUGAUGGCUAAUTT against Chd8	1.18
CCGACAUCCUUGAUACGUUTT against Vps35l	-2.12 (active)
GGUGAACCUGGAAGAACUATT against Manea	1.64
GGCCCAAGGAUCAAUUUAUTT against Zup1	0.914
GGACCCAGCAGUCAAGAUATT against 9930038B18Rik	0.0416
CCCAGAUACCUGGAAAACGTT against Fam189a1	-2.17 (active)
GGAAAGGAGAGGUGUGUUCTT against Asb7	0.431
GGCUGAUGCAGACAGUUUCTT against Brap	-0.655
GCUGUACGAGCAUACUGUGTT against Tnxb	-1.46
GGAUCGAGACAAGGCCAAATT against Fes	3.22 (active)
GGAGAGAGAUUUUCAAUAUTT against Gtdc1	-0.41
CCUAGUCUAGCUGACUUGCTT against Eppin	1.41
GGAAUCAUAUCAGAAACUATT against Pde4b	-0.475
GGUCCAUUACGUGCGCUUATT against Cage1	-0.00235
GGCUGGUCAAAAUUUGGAATT against Cdca2	-0.9
GGAAUCAGGAAUGCUACUUTT against Tsr1	0.216
CCAACAAUGAUUAAUCAGCTT against Meis1	-1.38

Sequence	z-score
GGUCUUGGCACAAUUACAUTT against Actl6a	-2.07 (active)
GGAUAAGAGACAAUGAAUUTT against Fut7	-1.19
GGAAACGAUAGCCAAUAUUTT against Scp2d1	-1.08
GGAAGUUCAUCAUGAUAUCTT against Cxadr	-0.108
CGGCAGUCGUGAGACAUAUTT against Camk1d	-1.01
GUCAGAACCAUAGCCAUGATT against Vmn1r202	-0.623
GGAAAGAAGCAGCGGACUUTT against Nme7	2.29 (active)
GGUCAUGACAGGAUACCCATT against Fam163b	-1.99
GCAGCAGUGAAAUAGCUUCTT against Eya1	-0.643
GGUUAUGGUAUUAACAGGUTT against Slc17a4	0.112
GGAGAUCAUGCUCAAGAACTT against Dgke	0.176
CCCUGGCUGAGUGCUUUGUTT against Olfr199	0.887
GGGUUUCUGACCCUUGGUUTT against Vmn1r220	-1.42
GGUCACUCAAAGAAUUAUGTT against Srr	-1.05
CGCAUUACAUUAGCCAAAATT against Ttc28	1.21
GGAAACCUGGAAACAGUUUTT against Apol7c	0.377
GCAUAAAGCAGUCAUGCUUTT against Gskip	-0.989
GGUACUUUGGAAAGAAGAGTT against Yeats4	-1.27
GGAGGAUGAUGAGGAGGAUTT against Ppp1r1b	2.35 (active)
GGAUGAGAGUCCACAGCAATT against Lpar3	-1.26
